# PubChem BioAssay AID588342 (National Center for Advancing Translational Sciences (NCATS), 2011)
# About 25,000 (6.9%) of roughly 360,000 compounds were called active. About 9% were inconclusive and are not listed. Many of the other results were omitted from the sample, so actives are more common in it than they were. Values without a mark were called inactive. The call rests on the fitted dose curve; in most records, active means well fitted inhibition curve with a large enough effect; inconclusive means small, poorly fitted or top-dose-only effect; inactive means flat fitted curve, though single readings scatter.
# Target: Luciferin 4-monooxygenase (Photinus pyralis) (UniProt P08659)
# Test: qHTS profiling assay for firefly luciferase inhibitor/activator using purifed enzyme and Km concentrations of substrates (counterscreen for miR-21 project); further: nearly all actives have a fitted effect of over 55% in size;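 on activity change, negative = inhibition: plate controls were vehicle for no effect and reference inhibitor for full effect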
# Settings: purified FLuc, luminescence inhibition; series mostly up to 57.5 µM; activity change, negative = inhibition: at the top concentration
# How it was run: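 Biochemical qHTS of compounds, final roughly 60 µM downward over six points, against 10 nM purified firefly luciferase using Km concentrations of substrates (10 uM D-luciferin, 10 uM ATP) in Tris acetate pH 7.5 buffer; luminescence output.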
# Potency means the concentration at half of the fitted maximal effect.
# Luciferin 4-monooxygenase (Photinus pyralis), sequence (P08659 whole entry, looked up): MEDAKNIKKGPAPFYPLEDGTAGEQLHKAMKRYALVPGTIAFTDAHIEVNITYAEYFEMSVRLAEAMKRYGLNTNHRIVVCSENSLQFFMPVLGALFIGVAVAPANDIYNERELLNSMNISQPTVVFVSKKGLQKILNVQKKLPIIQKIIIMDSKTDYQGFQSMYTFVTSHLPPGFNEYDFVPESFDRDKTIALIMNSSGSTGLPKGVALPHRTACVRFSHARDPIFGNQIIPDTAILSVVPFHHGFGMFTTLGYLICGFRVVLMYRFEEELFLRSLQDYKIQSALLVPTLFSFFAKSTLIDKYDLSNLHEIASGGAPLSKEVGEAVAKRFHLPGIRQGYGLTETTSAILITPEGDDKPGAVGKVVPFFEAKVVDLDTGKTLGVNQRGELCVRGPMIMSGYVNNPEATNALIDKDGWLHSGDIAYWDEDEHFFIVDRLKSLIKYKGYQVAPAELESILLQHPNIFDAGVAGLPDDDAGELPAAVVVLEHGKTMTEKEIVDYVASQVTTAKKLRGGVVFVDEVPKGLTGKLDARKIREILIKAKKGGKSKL
SMILES,"activity change, negative = inhibition [%]",Potency
Cc1ccc(NNC(=O)C2CCC2)cc1C,-2.48,–
CCOC(=O)c1cccnc1NC(=O)c1ccncc1,1.54,–
CN(Cc1cc2cc(F)ccc2[nH]1)Cc1nc(-c2cnccn2)no1,1.36,–
Cc1sc(NC(=O)c2ccc3ncsc3c2)c(C(N)=O)c1C,–,1.07 µM (active)
O=c1c2ccccc2ncn1/N=C/c1ccccc1,–,1.69 µM (active)
O=C1C2N=NN(CC(=O)N3N=C(c4cccc5ccccc45)CC3c3ccccc3)C2C(=O)N1c1ccccc1 (stereo not drawn),5.45,–
Cc1ccsc1C(=O)OCC(=O)c1cc(C)n(CC2CCCO2)c1C (stereo not drawn),–,0.151 µM (active)
CCc1ccccc1N1C(=O)CN(S(=O)(=O)CC)CC1(C)C(=O)NC1CCCCC1 (stereo not drawn),-5.08,–
O=C(N/N=C/c1ccc(OC(=O)c2ccccc2Cl)cc1)c1ccc(O)cc1,-2.37,–
CCCCC(CC)C(=O)Nc1ccc(Cl)cn1 (stereo not drawn),-1.5,–
CCCCc1nn2c(=O)cc(COC(=O)c3ccc(NC(=O)c4ccccc4C)cc3)nc2s1,-2.13,–
Cc1cc(NC(=O)c2ccc(-c3ccc(Cl)cc3)o2)cc(-c2nc3ncccc3o2)c1O,3.37,–
CCc1ccc(CN(C)C(=O)CCc2nnc(-c3ccc(-c4ccccc4)cc3)o2)nc1,–,13.5 µM (active)
COc1ccc(CNc2nc(-c3ccc(Cl)cc3)nn2C(=O)c2ccccc2)cc1,-0.962,–
Cc1ccc(-c2cc(-c3coc4ccccc4c3=O)c3c(n2)-c2cc(Cl)ccc2OC3)cc1,-1,–
Cc1nnsc1C(=O)N/N=C/c1cccc(C(F)(F)F)c1,-2.3,–
Cc1c(NC(=O)c2cc(-c3ccc(Cl)s3)nc3ccccc23)c(=O)n(-c2ccccc2)n1C,-19.2,–
COc1cccc(NC(=O)c2csnn2)c1,-19.5,–
COc1ccc(CN(C)C(=O)c2cc(-c3ccc(C)cc3C)nc3ccccc23)c(OC)c1OC,-1.21,–
CC(C)[C@H](NC(=O)OCc1ccccc1)C(=O)OCc1ccccc1,-0.684,–
Cc1oc(-c2ccccc2F)nc1CN1CCC(C(=O)NCCc2ccc(Cl)cc2)CC1,-14.6,–
O=C(CCS(=O)(=O)c1ccc2c(c1)NC(=O)CO2)Nc1cccc(C(F)(F)F)c1,-2.12,–
COc1ccc(Cc2nc3ccc(C(=O)NCc4ccccc4Cl)cc3o2)cc1,-11,–
O=C(Cc1c(F)cccc1Cl)Nc1ccc(-n2cnnn2)cc1,2.75,–
Cc1ccc(S(=O)(=O)Oc2ccc(/C=N/NC(=O)c3ccncc3)cc2)cc1,-2.83,–
COc1cc2nc(Cl)nc(NCCO)c2cc1OC,-2.87,–

SMILES,"activity change, negative = inhibition [%]",Potency
Cc1ccc(OCC(=O)Nn2cnc3ccccc32)cc1,5.06,–
CN(Cc1nc2ccc(F)cc2[nH]1)Cc1nc(CC2CC2)no1,-2.03,–
COc1ccc(C(=O)/C=C/Nc2ccccn2)cc1,–,0.107 µM (active)
O=C(c1cccc([N+](=O)[O-])c1)N1CCN(Cc2ccccc2)CC1,-2.8,–
COc1ccc(CNC(=O)c2ccc3oc(C(C)C)nc3c2)cc1,–,15.1 µM (active)
Cc1nn(-c2nc(-c3ccccc3)cc(C(F)(F)F)n2)c(C)c1Cl,-10.5,–
Cc1cccc(NC(=O)Nc2ccc(OCc3ccccc3)cc2)n1,-1.92,–
COc1cccc(C(=O)c2cc3ccc(O)cc3oc2=O)c1,–,12 µM (active)
C=CC[n+]1c(-c2ccc(C)cc2)csc1NNC(=O)Nc1ccccc1,–,19 µM (active)
O=C(NC(=S)Nc1ccc(NC(=O)c2cccs2)cc1)c1ccc([N+](=O)[O-])cc1,0.372,–
COc1cccc(OCc2cc(C(=O)N3CCN(C(=O)c4ccco4)CC3)no2)c1,–,12 µM (active)
O=C(c1cccs1)c1cn(CCOc2ccc(Cl)cc2)c2ccccc12,-4.78,–
Cc1ccc2nc(COc3ccc(NC(=O)COc4ccccc4F)cc3)cc(=O)n2c1,-1.49,–
Cc1cc(C)c2oc(C(=O)Nc3ccc(S(=O)(=O)N(C)c4ccccc4)cc3)cc(=O)c2c1,5.08,–
C/C(=N\NS(=O)(=O)c1cccc([N+](=O)[O-])c1)c1cc2ccccc2o1,-0.43,–
O=C(N/N=C/c1ccc(Br)o1)c1cncc(Br)c1,-5.46,–
COc1ccc2cc(C3=CC(=O)C[C@H](c4ccc5c(c4)OCO5)C3)ccc2c1,3.7,–
Cc1nn(CC(=O)Nc2ccc3c(c2)nc(CN2CCCCC2)n3C)c(=O)c2ccccc12,3.59,–
C/C(N)=C(/C#N)C(=O)COC(=O)C1=NN(c2ccccc2)C(=O)CC1,3.91,–
COc1ccc([N+](=O)[O-])cc1NC(=O)CCc1ccccc1,-4.23,–
O=C(CN1C(=O)CSc2ncccc21)N1CCOCC1,-0.277,–
Nc1cccc(-c2cc(-c3ccccc3)nc(-c3cccc(N)c3)n2)c1,1.65,–
O=C(CSc1oc(-c2ccco2)nc1S(=O)(=O)c1ccccc1)c1ccc(Cl)cc1,-4.3,–
Cc1cccc(N2CCN(S(=O)(=O)c3ccc4[nH]c5c(c4c3)CCCCC5)CC2)c1C,-0.0208,–
CCOC(=O)CSc1nnc(CNc2nc(-c3ccccc3)cs2)n1C,3.55,–
CCOc1ccc(NC(=O)Nc2cc(C)ccc2OC)cc1,–,2.69 µM (active)

SMILES,"activity change, negative = inhibition [%]",Potency
CC(=O)Nc1ccc(S(=O)(=O)N2CCN(c3ccc([N+](=O)[O-])c(NCCN4CCOCC4)c3)CC2)cc1,2.44,–
Cc1ccccc1CSc1nc2c([nH]c3ccccc32)c(=O)n1C,-1.85,–
O=C(O)c1cccc(S(=O)(=O)N2CC=C(c3ccccc3)CC2)c1,-6.25,–
Cc1ccnc(NS(=O)(=O)c2ccc(NC(=O)c3oc4ccc(F)cc4c3C)cc2)n1,–,26.9 µM (active)
CC(=O)c1sc(N/N=C/c2ccc(C(C)C)cc2)nc1C,–,6.01 µM (active)
O=C(O)c1c(CNCc2cccc(F)c2)c2ccccc2n1Cc1ccccc1,-11.7,–
CSc1nccc(NC(=O)c2ccc(C(C)(C)C)cc2)n1,–,1.9 µM (active)
Oc1ccc(C2Nc3cccc4cccc(c34)N2)cc1,–,16.9 µM (active)
Cc1cc(C)cc(NC(=O)Cc2csc(C)n2)c1,-10.2,–
CN(C)c1nc(Nc2ccc(Cl)c(Cl)c2)nc(N(C)C)n1,0.513,–
Cc1cccc(C(=O)NCC(=O)OCC(=O)N(C)CC(=O)Nc2ccccc2Cl)c1,5.48,–
CCC(=O)N1CCc2cc(S(=O)(=O)NC(Cc3ccccc3)C(=O)NCc3ccccc3)ccc21 (stereo not drawn),5.1,–
CCn1cc(C(=O)NCc2ccccc2)c(=O)c2cc(S(=O)(=O)N3CCCCC3)ccc21,-1.44,–
CCOc1cc(/C=C2\C(=N)N3N=C(C)SC3=NC2=O)ccc1OCCOc1ccccc1,1.67,–
CC12CCC(C(=O)N3CCN(c4ncccn4)CC3)(c3nc4ccccc4nc31)C2(C)C (stereo not drawn),4.23,–
O=C(N/N=C/c1cccnc1)c1ccc(NC(=O)c2ccc(F)cc2)cc1,-5.04,–
O=C(Nc1nnc(CCc2ccccc2)s1)C1CCCO1 (stereo not drawn),-2.69,–
NNC(=O)c1cccc(COCC(F)(F)C(F)F)c1,6.5,–
C/C(=N\NC(=O)c1ccoc1C)c1ccccc1O,–,15.1 µM (active)
CSc1nc(-c2ccccc2Cl)nc2c1Cc1c(CO)cnc(C)c1O2,-4.31,–
CCCOc1cccc(C(=O)Nc2ccccc2C(=O)N2CCN(C)CC2)c1,-1.36,–
COc1cccc(NC(=O)CN2CCN(c3nc(-c4cccc(OC)c4)cs3)CC2)c1,-18.5,–
CC(=O)Nc1cccc(C(=O)OCC(=O)c2ccc3c(c2)OCO3)c1,–,0.135 µM (active)
COc1ccc(OCCCC(=O)Nc2cccc(S(=O)(=O)N3CCCCCC3)c2)cc1,-12.1,–
CN(C(=O)CCN1C(=O)/C(=C/c2ccccc2F)SC1=S)C1CCS(=O)(=O)C1 (stereo not drawn),–,26.9 µM (active)
COc1ccc(N2C(=O)NC(NS(=O)(=O)c3ccc(Cl)cc3)(C(F)(F)F)C2=O)cc1 (stereo not drawn),6.14,–

SMILES,"activity change, negative = inhibition [%]",Potency
COc1ccc(NC(=O)C2CCCN(S(=O)(=O)c3cccc4nonc34)C2)cc1Cl (stereo not drawn),2.63,–
Cc1cc(NC(=O)COn2nnc3ccccc32)no1,4.3,–
COc1cccc(NC(=O)c2ccc(Cn3cc([N+](=O)[O-])cn3)o2)c1,-4.26,–
O=C(OCC(=O)N1CCCC1=O)c1cc(S(=O)(=O)N2CCOCC2)ccc1Cl,-1.01,–
COc1cc(/C=C(\C#N)c2nc3ccccc3[nH]2)ccc1O,–,4.78 µM (active)
O=c1c2ccccc2ccc2ccc(P(=O)(O)O)cc12,2.5,–
COc1cc(-c2nn3c(-c4cccc(C)c4)nnc3s2)cc(OC)c1OC,7.07,–
COc1ccc([C@H]2CC(=O)C=C(/C=C/c3ccccc3)C2)cc1,-29.8,–
O=C(Nc1ccc(OCC(=O)N2CCOCC2)cc1)c1cc(F)c(F)cc1Cl,–,9.53 µM (active)
CCOc1ccccc1NC(=O)c1ccc2c(c1)CCN2S(=O)(=O)c1ccc(C)cc1,-0.319,–
CC(NC(=O)Nc1cccc([N+](=O)[O-])c1)c1ccc2c(c1)OCO2 (stereo not drawn),-1.01,–
CCN(CC)C(=O)CSc1nc2ccsc2c(=O)n1Cc1ccccc1Cl,-8.76,–
CCCn1ccc2c(OCC(=O)NCc3ccc(F)cc3)cccc2c1=O,5.31,–
C[C@H](NC(=O)c1ccccc1Cl)C(=O)OCC(=O)N1CCN(c2ccccc2)CC1,1.68,–
CC(=O)c1c(C)oc2ccc(NS(=O)(=O)c3ccc(C(=O)O)cc3)cc12,-0.624,–
CCCS(=O)(=O)N1CCC(n2c(C(F)(F)F)nc3cccnc32)CC1,-6.09,–
COc1cc(C(=O)NCCS(=O)(=O)N2CCN(c3ccccc3)CC2)cc(OC)c1OC,-2.54,–
Clc1cccc(N=C2NN=C(c3ccc4c(c3)OCCO4)CS2)c1,–,2.13 µM (active)
O=c1oc(/C=C/c2ccccc2)nc2ccccc12,-0.823,–
CCOC(=O)C1CCCN(C(=O)c2ccc3c(c2)sc2nc(-c4ccc(CC)cc4)cn23)C1 (stereo not drawn),-6.78,–
O=C(Nc1cc(-c2nc3ccccc3o2)ccc1Cl)c1cc([N+](=O)[O-])ccc1N1CCOCC1,-12.3,–
Cc1ccc(CNC(=O)CSc2c(C)cnc3c2c(=O)n(C)c(=O)n3C)cc1,-0.897,–
CN(C)S(=O)(=O)c1cccc(C(=O)OCC(=O)N2CCCC2=O)c1,0.332,–
Cc1cc(C)cc(NC(c2nnc(-c3cccc(F)c3)o2)c2ccc(F)cc2Cl)c1 (stereo not drawn),0.751,–
Cc1ccc(-n2ncc3c(=O)[nH]cnc32)c(C)c1,0.0061,–
